# Source: PubChem (The Scripps Research Institute Molecular Screening Center)
# Hits are enriched below; roughly 1.2% of the tested compounds scored in any of these assays.
# TLR4 MyD88 comp – inhibitors of human TLR4-MyD88 binding | HeLa CL3-4 TLR4/MyD88 BLA complementation, FRET ratio | inhibition, % at 8.4 µM | actives 0.18% (n = 200,000) | AID 861; in the data active = inhibition above about 25%;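 note: 0% = vehicle and 100% = reference inhibitor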
# ABHD5-PLIN5 inh – ABHD5-PLIN5 protein interaction inhibition; Q00G26+Q8WTS1; Split G. princeps luciferase complementation, luminescence, 4 h; inhibition, % at 4 µM; actives 0.78% (n = 360,000);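 active = inhibition above the mean inhibition across every tested compound plus 3 SD, cut at about 22% in these data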;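 note: 0% = DMSO only wells and the 100% control is not disclosed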
# NOD2 RIPK2 PPI – blocks binding of human NOD2 to RIPK2 | AID 624267 | actives 0.38% (n = 360,000) | inhibition, % at 4.98 µM | O43353 | CHO BLA complementation NOD2-RIPK2, CCF4 ratio; in the data active = inhibition above about 21%;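 note: 0% = vehicle only and 100% = reference blocker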
# Target sequence (O43353 whole entry, looked up): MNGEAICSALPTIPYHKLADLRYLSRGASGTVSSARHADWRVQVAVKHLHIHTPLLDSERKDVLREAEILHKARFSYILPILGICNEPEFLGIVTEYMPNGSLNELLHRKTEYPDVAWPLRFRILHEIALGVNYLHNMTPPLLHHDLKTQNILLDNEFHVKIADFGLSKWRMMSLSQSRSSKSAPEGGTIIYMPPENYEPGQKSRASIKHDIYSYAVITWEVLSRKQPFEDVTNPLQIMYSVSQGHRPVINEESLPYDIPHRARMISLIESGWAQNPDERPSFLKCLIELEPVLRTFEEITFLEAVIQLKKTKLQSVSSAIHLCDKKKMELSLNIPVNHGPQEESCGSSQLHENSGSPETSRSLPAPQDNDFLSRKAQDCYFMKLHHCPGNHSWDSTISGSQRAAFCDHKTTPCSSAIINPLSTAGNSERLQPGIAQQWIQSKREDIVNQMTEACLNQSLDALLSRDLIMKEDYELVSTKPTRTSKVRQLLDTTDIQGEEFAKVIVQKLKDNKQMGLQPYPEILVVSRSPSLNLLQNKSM
# TLR9-MyD88 block – blocks human TLR9 binding to MyD88; actives 0.21% (n = 340,000); inhibition, % at 4.98 µM; CHO BLA complementation TLR9-MyD88, CCF4 FRET ratio; AID 504734; Q9NR96+Q99836;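 active = inhibition above the mean over all tested compounds plus 3 SD, cut at about 21% in these data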;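 note: 0% = DMSO only wells and 100% = clavulanate BLA inhibitor control wells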
# ABHD5 PLIN5 conf – confirmation of human ABHD5-PLIN5 interaction inhibitors | shares compounds with ABHD5-PLIN5 inh | actives 67% (n = 2,200) | biochemical ABHD5-PLIN5 interaction, luminescence | AID 651612 | inhibition, % at 4 µM; in the data active = inhibition above about 23%;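 note: 0% = DMSO vehicle wells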
# HNF4 counter – HNF4 split-luciferase signal hit, counter-screen. shares compounds with ABHD5-PLIN5 inh. HNF4 dimerization, luminescence, biochemical. inhibition, % at 4 µM. actives 77% (n = 2,200). AID 651674;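 active = mean inhibition across replicate wells exceeding the computed hit threshold, cut at about 13% in these data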;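 note: light from luciferase halves that rejoin when HNF4 fusion proteins dimerize; 0% = DMSO only wells and the 100% control is not given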
# NOD2-RIPK2 conf – NOD2-RIPK2 interaction inhibition confirmed; shares compounds with NOD2 RIPK2 PPI; CHO cells, NOD2-RIPK2 BLA complementation, CCF4 FRET; inhibition, % at 4.98 µM; actives 70% (n = 1,200); AID 624370;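 active = mean inhibition across replicates above a set limit taken from the earlier primary screen, cut at about 21% in these data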;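 note: 0% = DMSO-only wells and the high end = clavulanate BLA-blocked wells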
# NOD2 BLA counter – counter-screen for NOD2-RIPK2 interaction inhibitors: BLA reporter | shares compounds with NOD2 RIPK2 PPI | CHO BLA reporter, CCF4 FRET ratio, counterscreen | AID 624371 | inhibition, % at 4.98 µM | actives 57% (n = 1,200);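 active = mean inhibition above the low-control mean inhibition plus three low-control SD, cut at about 11% in these data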;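 note: 0% = DMSO only wells and 100% = clavulanate high control wells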
# * = called active by the depositor; . = no result shown.
SMILES,TLR4 MyD88 comp,ABHD5-PLIN5 inh,NOD2 RIPK2 PPI,TLR9-MyD88 block,NOD2-RIPK2 conf,NOD2 BLA counter,others
CC1=CC2OC3CC4OC(=O)C=CC=CC(=O)OCCC(C)C(O)C(=O)OCC2(CC1)C4(C)C31CO1 (stereo not drawn),.,-1.4,22.5*,5.1,16.9,-4.4,
CCOC(=O)[C@]12Cc3cc(Cl)ccc3[C@H]1N(Cc1ccccc1)C(=O)c1ccccc12,.,2.0,-6.8,-2.9,.,.,
CCOC(=O)[C@]12Cc3c(cc(OC)c(OC)c3OC)[C@H]1N(C1CCCCC1)C(=O)c1ccccc12,.,39.4*,28.3*,.,71.0*,1.7,ABHD5 PLIN5 conf=19.6;HNF4 counter=32.2*
CC12CC(=O)C3C(CCC4CC=CCC43C)C1CCC2=O (stereo not drawn),.,5.0,0.0,-0.5,.,.,
CC(O)C1C=CC=CC(=O)OC2CC3OC4C5OC5(C)C(O)CC4(COC(=O)C(O)C(C)CCO1)C2(C)C31CO1 (stereo not drawn),.,7.5,6.6,0.7,.,.,
CCOC(=O)[C@]12Cc3ccc(C)cc3[C@H]1N(C1CCCCC1)C(=O)c1ccccc12,.,39.8*,52.4*,.,54.0*,1.4,ABHD5 PLIN5 conf=29.8*;HNF4 counter=21.1*
O=C(NC(C(Cl)Cl)N1CCOCC1)c1ccccc1 (stereo not drawn),-2.6,-0.3,-3.3,-6.4,.,.,
CCOC(=O)[C@]12Cc3cc(C)ccc3[C@H]1N(C1CCCCC1)C(=O)c1ccccc12,.,48.2*,56.4*,.,66.3*,0.1,ABHD5 PLIN5 conf=20.9;HNF4 counter=39.2*
O=C1/C(=C/c2cc3c(cc2Cl)OCO3)N2CCC1CC2,7.9,.,.,.,.,.,
COC1CC2C=C(C)C=CC=CC(=O)NC(c3ccccc3)CC=CCCC(O)CC(=O)C2=C1O (stereo not drawn),.,22.2*,66.7*,.,101.9*,79.1*,
CCOC(=O)[C@]12Cc3ccccc3[C@H]1N(C(C)C)C(=O)c1ccccc12,.,5.2,-6.1,.,.,.,
CC(=O)O[C@H]1C[C@@H]2OC3C=C(C)CCC3(C)[C@@]1(C)[C@@]21CO1 (stereo partly drawn),.,4.7,24.3*,-2.3,28.5*,0.2,
O=[N+]([O-])CCO,.,-5.5,-9.6,-4.4,.,.,
CCOC(=O)[C@]12Cc3cc(Cl)ccc3[C@H]1N(C)C(=O)c1cc(OC)ccc12,.,11.3,0.6,.,.,.,
CCOC(=O)[C@]12Cc3cc(C)ccc3[C@H]1N(CCC(=O)OC)C(=O)c1ccccc12,.,13.6,2.4,.,.,.,
Cc1ccc(-n2c(=S)[nH]c3ccc(C)cc3c2=O)cc1,.,-1.8,-25.6,-11.8,.,.,
CCOC(=O)[C@]12Cc3cc(Cl)ccc3[C@H]1N(C1CCCCC1)C(=O)c1cc(OC)ccc12,.,60.9*,69.9*,.,66.2*,7.0,ABHD5 PLIN5 conf=39.2*;HNF4 counter=58.1*
CCOC(=O)[C@]12Cc3ccc(C)cc3[C@H]1N(C1CCCCC1)C(=O)c1cc(OC)ccc12,.,43.1*,57.9*,.,63.1*,0.5,ABHD5 PLIN5 conf=41.1*;HNF4 counter=46.3*
CCC1CN2CCc3cc(OC)c(OC)cc3C2CC1CC1NCCc2c1[nH]c1ccc(O)cc21 (stereo not drawn),.,-3.6,29.5*,-6.5,27.3*,-0.2,
CCc1ccc(-c2nn(Cc3ccccc3)cc2C=O)cc1,1.6,-8.0,-3.3,1.8,.,.,
CC1CCOC(=O)C=CC=CC(=O)OC2CC3OC4C5OC5(C)C(O)CC4(COC(=O)C1O)C2(C)C31CO1 (stereo not drawn),.,0.8,27.9*,-4.5,21.0*,-4.6,
CC(=O)OC1CC2OC3C=C(C)CCC3(C)C1(C)C21CO1 (stereo not drawn),.,-7.3,25.4*,.,26.9*,0.1,
CC1CC(C)(O)CC(C(O)CC2CC(=O)NC(=O)C2)C1=O (stereo not drawn),.,-1.2,21.1*,-8.9,25.0*,-4.2,
COc1ccc2c(c1OC)CN1CCc3cc4c(cc3[C@H]1C2)OCO4,.,1.8,4.2,3.8,.,.,
CN1C(=O)c2ccccc2NC(=O)C1Cc1ccccc1 (stereo not drawn),-10.0,0.9,1.9,-21.7,.,.,
O=C1NC(=O)C(CCc2ccncc2)(Cc2ccc(OCc3ccccc3)cc2)C(=O)N1,.,4.8,-14.0,1.4,.,.,
COC(=O)[C@@H]1C[C@@]1(C)[C@@H](NP(=O)(c1ccccc1)c1ccccc1)c1ccccc1,4.4,-0.3,-4.4,-1.2,.,.,
CC1=CC2OC3CC4OC(=O)C=CC=CC(C(C)O)OCC(O)C5(C)OC5C(=O)OCC2(CC1O)C4(C)C31CO1 (stereo not drawn),.,-1.6,29.1*,-0.2,16.7,-5.3,
C/C(=N\NC(=O)c1ccccc1)c1c(O)n(C2CCCCC2)c(=O)[nH]c1=O,.,2.2,-13.2,-5.2,.,.,
CCOC(=O)[C@]12Cc3cc(N(C)C)ccc3[C@H]1N(Cc1ccccc1)C(=O)c1ccccc12,.,-12.3,23.0*,8.4,3.0,3.1,
